Assay outcomes as filed in PubChem BioAssay.
HSF1 inhib: HSF1 inhibition; NIH3T3-HGL HSE-luciferase, MG132-induced, luminescence 8 h; active compounds read low; AID 2098; actives 0.77% (n = 300,000); activity change, negative = inhibition, % at 7.5 µM (by protocol);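 active = more than half of replicate wells show activity change below -50%, luminescence cut by over half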;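 also: luciferase reports HSF-1 transcriptional activity via heat shock element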
HSP90 refold inh: blocks HSP90-mediated luciferase refolding in reticulocyte lysate; inhibition, % at 5.6 µM; AID 1789; actives 0.91% (n = 290,000); Rabbit reticulocyte lysate, luciferase refolding luminescence, 3 h;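 active = inhibition above the screen-wide mean plus 3 SD, computed separately per campaign, cut at about 16% in these data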;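 also: inhibitors lower the luminescence because luciferase stays unfolded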
p-CIP stab down: lowers stability of the mouse p/CIP coactivator protein; Q05BA5; F442A p/CIP-EGFP cells, EGFP fluorescence, 16 h; decrease of EGFP signal, % at 10 µM; actives 0.01% (n = 290,000);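 active = EGFP signal decrease of at least 30% at 10 µM or well 3 SD below plate mean, unless failing retest; inactive = the rest, including hits failing retest or dose response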
HSF-1 act: increases HSF-1 driven luciferase reporter signal | NIH3T3-HGL HSF-1 luciferase reporter, MG132, 8 h; 100% = twice DMSO control signal | activation, % at 9 µM | actives 1.7% (n = 300,000) | AID 504408;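 active = mean replicate activation of at least 50% with a set share of replicates each reaching 50%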
Hsp70 activator: Hsp70 transcriptional activation, primary screen | HeLa Hsp70 promoter luciferase reporter, luminescence; scaled: vehicle 0, proteasome-inhibitor control 100% | activation, % at 10 µM | AID 1203 | actives 0.04% (n = 200,000);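 active = activation above the mean across all tested compounds plus 3 SD, cutoff set per campaign, cut at about 5.5% in these data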
NALP1 yeast inh: blocks the NALP1 inflammasome reconstituted in yeast | S. cerevisiae NALP1/ASC/caspase-1 growth, X-gal OD620, 72 h | inhibition, % at 10 µM | actives 0.61% (n = 280,000) | AID 2071; in the data active = inhibition mostly above about 24%, no sharp cut-off; inactive = mostly below about 32%
Numbers stand for hits; - = inactive; ? = inconclusive; . = no result shown. Compounds with a hit are over-represented: about 3.8% of the library has one in this group of screens.

SMILES | HSF1 inhib | HSP90 refold inh | p-CIP stab down | HSF-1 act | Hsp70 activator | NALP1 yeast inh
CCOc1ccc(C(=O)NCC2CCCN2S(=O)(=O)c2cccs2)cc1 (configuration not stated) | - | . | . | - | . | .
O=C(Oc1c(Br)cc(C(=S)N2CCOCC2)cc1Br)c1ccc(Cl)cc1 | - | - | - | - | - | -
C/C(Cl)=C/Cc1c(C)[nH]c2c(ccc3ccccc32)c1=O | - | - | - | - | . | -
CCOc1ccc(-n2nnnc2-c2nc3ccccc3s2)cc1 | -57 | - | - | - | - | -
O=C(/C=C/c1cccc([N+](=O)[O-])c1)N1CCN(c2ccc(F)cc2)CC1 | - | - | - | - | - | -
OC1CCN(Cc2cn(Cc3ccccc3)nc2-c2cc3ccccc3o2)CC1 | - | - | - | - | - | -
O=C(NNc1ncnc2ccccc12)c1cccc(Cl)c1 | - | - | - | 60 | . | .
O=C(COc1ccccc1)Nc1nnc(S(=O)(=O)N2CCCCCC2)s1 | -71 | - | - | - | . | -
CC1(C)CC(=O)C2=C(C1)Nc1cc3c(cc1C2c1ccc(F)cc1)OCO3 (configuration not stated) | - | - | - | - | - | -
CCN(CC)S(=O)(=O)c1cc(NC(=O)CCNC(=O)c2ccco2)ccc1C | - | - | - | - | . | -
CCOc1ccccc1N(CC(=O)NC1CCCC1)C(=O)CNC(=O)c1cccs1 | - | - | - | - | . | -
CC1CC(C)CN(C(=O)CSc2nnc(-c3ccc(Cl)cc3)o2)C1 (configuration not stated) | - | - | - | - | - | 34.8
O=C(NCCCN1CCOCC1)c1ccc(CS(=O)(=O)Cc2ccccc2Cl)o1 | - | - | - | - | - | 29
CC(C)(C)n1ncc2c(=O)n(CC(=O)NCc3ccc(F)cc3)cnc21 | - | 16 | - | - | - | -
Cc1nccn1Cc1cccc2ccccc12 | -53 | - | - | - | - | -
CC(C)(C)c1nc(N2CCN(C(=O)c3ccco3)CC2)c2nnn(Cc3ccccc3)c2n1 | -70 | - | - | - | - | -
Cc1ccc([N+](=O)[O-])cc1N=Nc1c(-c2ccc([N+](=O)[O-])cc2)[nH]n(C(N)=S)c1=O | - | - | - | 56 | - | -
Cn1c(CNC(=O)c2ccco2)nnc1SCC(=O)Nc1c(F)cc(F)cc1Br | - | - | - | ? | - | -
Cc1ccc2nc(NC(=O)c3ccc(OCC4CCCO4)cc3)sc2c1 (configuration not stated) | - | - | - | 56.7 | - | -
O=C(O)c1cccc(S(=O)(=O)N2CCC(n3nnc4cc(C(F)(F)F)ccc43)CC2)c1 | - | - | - | 79.4 | . | -
COc1cc(SC)ccc1C(=O)Nc1ncc(Cl)cc1Cl | - | - | - | 63 | - | -
O=C(N/N=C/c1ccncc1)c1cc2ccccc2cc1O | - | - | - | 312 | . | -
CCOC(=O)/C(C#N)=C1\SS/C(=C(/C#N)C(=O)OCC)S1 | - | - | - | - | . | 79.5
CCCN(CC(=O)Nc1ccccc1OC)C(=O)c1ccc(S(=O)(=O)Nc2ccccc2)cc1 | - | . | . | - | . | .
CC(C)(C)NC(=O)C(c1ccc(Cl)cc1)N(Cc1ccco1)C(=O)CCl (configuration not stated) | - | - | - | - | . | -
SMILES | HSF1 inhib | HSP90 refold inh | p-CIP stab down | HSF-1 act | Hsp70 activator | NALP1 yeast inh
O=C(O)C1CC=CCC1C(=O)N1CCN(c2nc(-c3ccccc3Cl)c3cc(Br)ccc3n2)CC1 (configuration not stated) | . | . | - | . | . | 27
CCCCNC(=O)c1ccc(NS(=O)(=O)c2ccc3[nH]c(=O)[nH]c3c2)cc1 | - | - | - | - | . | -
c1ccc(N2CCN(c3nc4ccccc4n4cnnc34)CC2)cc1 | - | - | - | - | - | -
CCn1c(-c2cccnc2Cl)nc2cc(Cl)c(Cl)cc21 | - | - | - | - | - | -
COc1ccc(/C=N\NC(=O)C2CCCC2)cc1Br | - | - | - | - | . | -
CCN(CC)c1ccc(/C=N/NC(=O)OC(C)(C)C)cc1 | - | - | - | 60.0 | . | -
CC(C)CC(=O)NC(NC(=O)CC(C)C)c1cccc([N+](=O)[O-])c1 | -70 | - | - | - | - | -
Cc1ccc(-c2cc(-c3ccccc3)c(C#N)c(Br)n2)cc1 | - | - | - | - | - | -
COc1ccc(CN2CCN(S(=O)(=O)c3ccc(F)cc3)CC2)cc1OC | - | - | - | - | - | -
O=C(CN1CCCC1)Nc1c2c(cc3c1CCC3)CCC2 | -64 | - | - | - | - | -
Cc1nc(NC(=O)c2ccc(Cl)cc2)sc1-c1csc(Nc2cccc(F)c2)n1 | - | 69 | - | - | - | -
